TAG inh: reduces triacylglycerol accumulation in H9c2 cells | inhibition, % at 12.5 µM | Nile Red lipid (TAG) fluorescence; cells loaded with 200 µM oleic acid | 230,000 compounds, 0.66% hits;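 active means pattern-corrected inhibition of lipid staining of at least 50% with the nuclear-stain viability signal not falling by more than 50%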
CRFBP-R2 agonist: CRF-BP/CRF-R2 complex agonism. HEK293 CRF-R2/CRF-BP, calcium dye fluorescence (FLIPR); percent of saturating CRF peptide response. activation, % at 13.2 µM. 350,000 compounds, 0.46% hits;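 active means activation of at least 50%, plus an integration ratio under a set limit after plate pattern correction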
Cardio protect: myocardial damage modulation in H9c2 cells; 360,000 compounds, 0.63% hits; protection from H2O2 cell death, % at 20 µM; H9c2 cardiomyocytes, H2O2 injury protection, ATPLite, 2 h;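 active means compounds giving at least 50% protection of heart cells from peroxide-induced death in the single-dose screen, raw or plate-pattern-corrected value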
CRFR2-BP antag: blocks CRF-induced signaling of the CRF-BP/CRF-R2 complex. inhibition, % at 11.8 µM. AID 588475. HEK293 CRF-R2/CRF-BP, CRF-induced calcium fluorescence. 350,000 compounds, 0.59% hits;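 active means inhibition of the ligand-induced calcium signal above about 50% at the single tested concentration, limit read from the data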
iPSC survival up: hiPSC single-cell survival enhancement | ATPlite luminescence; 100% = ROCK inhibitor wells, 0% = DMSO | survival enhancement, % at 20 µM | 360,000 compounds, 0.044% hits | AID 602274; in the data active means survival enhancement above about 18%;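 further: cells exposed to compounds for 16 hours before the ATP read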
SKN-1 inh: blocks SKN-1 activity in C. elegans; C. elegans VP596 Pgst-4::GFP/RFP ratio, acrylamide-induced, 24 h; inhibition, % at 21.8 µM; 360,000 compounds, 0.49% hits;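 active means interference check ratio from 0.5 to 1.5 plus GFP to RFP signal ratio inhibition reaching or exceeding a fixed threshold, cut at about 30% in these data, passing the limit was not always enough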
Of the large screens only hits and unclear results are named; the others gave an inactive call. This is a sample that favours compounds with a hit; in the whole collection about 2.5% have one here.

Oc1ccc2nnc3c(Br)cnn3c2c1	CRFBP-R2 agonist 146.0 (no result: TAG inh)
O=C(Nc1ccc(Cc2ccncc2)cc1)c1cc(F)c(F)cc1Cl	none
O=C(Cn1ccc(=O)[nH]c1=O)Nc1ccc(O)c([N+](=O)[O-])c1	none
Cc1cc(C)cc(NC(=O)NCc2c(-c3ccccc3)noc2C)c1	none
CCCSc1nc(C)c2cc(C)cc(C)c2n1	none
O=C(NCCn1ccc2ccccc21)C1CCCCC1	none
CCOC(=O)c1c2c3c(cccc3[nH]c1=O)C(=O)c1ccccc1-2	none
COc1ccc(-n2c(O)c(/C=N/NS(=O)(=O)c3ccc(C)cc3)c3ccccc3c2=O)cc1OC	CRFBP-R2 agonist 101 (no result: TAG inh)
COc1ccc([C@H]2C[C@H](n3cc(-c4ccc(F)cc4)nn3)[C@@H](O)CN2C(=O)C2CCCCC2)cc1	none
CC(=O)Nc1cccc(C(=O)OCC(=O)Nc2ccc(Cl)cn2)c1	none
CC1Cc2ccccc2N1C(=O)COC(=O)c1n[nH]c(=O)c2ccccc12 (stereo unspecified)	Cardio protect 54
CC[C@@H](NC(=O)[C@H](Cc1ccccc1)NC(=O)CC[C@H]1O[C@@H](n2ccc(=O)[nH]c2=O)[C@H](O)[C@@H]1O)c1ccccc1	none (no result: TAG inh, CRFBP-R2 agonist, CRFR2-BP antag)
O=C1c2cccnc2Oc2ccc(Cl)cc2N1Cc1ccc(F)cc1	Cardio protect 63 (no result: TAG inh)
CCC1(CC)CNC(=O)NC1	none
Cc1ccc2c(c1)c(/C=C/c1cc[n+](C)cc1)c(C)n2C	CRFBP-R2 agonist 52.6 (no result: TAG inh)
COc1ccc2[nH]cc(C(=O)CN3CCCCC3)c2c1	CRFBP-R2 agonist 59
CN1CCN(C(=O)c2ccccc2N(Cc2ccccc2)S(=O)(=O)c2ccccc2)CC1	none (no result: TAG inh)
S=c1[nH]nc(-c2ccco2)n1/N=C/c1c(Cl)cccc1Cl	SKN-1 inh 47
Cc1ccc2cc(CN(CC3CCCO3)S(=O)(=O)c3c(C)ccc4nsnc34)c(=O)[nH]c2c1 (stereo unspecified)	none (no result: TAG inh)
O=C(OCc1nnc(-c2ccccc2)o1)c1ccc([N+](=O)[O-])s1	Cardio protect 52.1
Cc1cc(C)c2nc3nc(C)c(C)cc3c(N)c2c1	CRFBP-R2 agonist 70.6, CRFR2-BP antag 111.0
O=C(CN1C(=O)COc2ccc(S(=O)(=O)N3CCCC3)cc21)NCc1ccccn1	none
CC(CNC(=O)c1ccc(NC2=NC3CS(=O)(=O)CC3S2)cc1)c1ccccc1 (stereo unspecified)	CRFBP-R2 agonist 50
CCN(CC)C(=O)C1=C(C)N(Cc2ccc(C(C)(C)C)cc2)C(=O)C(CC(=O)NCCCCc2ccccc2)C1 (stereo unspecified)	none
COc1ccc(S(=O)(=O)N2CCN(Cc3cc(OC)c(OC)c(OC)c3)CC2)cc1	none (no result: TAG inh)
CC1Cc2ccccc2N1C(=O)Cn1nc(C(=O)O)c2ccccc2c1=O (stereo unspecified)	Cardio protect 53 (no result: TAG inh)
COc1cc(OC)cc(C2=Cc3ccccc3C(CC(=O)c3ccco3)N2c2ccc(-c3ccc(C(N)=O)cc3)cc2)c1 (stereo unspecified)	none (no result: TAG inh, CRFBP-R2 agonist, Cardio protect, CRFR2-BP antag)
Cc1ccc(NC(=O)CSC(C)C(=O)OCc2cc(=O)oc3cc(O)ccc23)cc1 (stereo unspecified)	Cardio protect 67
CC(O)CNc1nc2c(c(=O)n(C)c(=O)n2C)n1C/C=C/c1ccccc1 (stereo unspecified)	none (no result: TAG inh)
CC(C)Oc1ccc(CCNC(=O)CC2C(=O)NCCN2C)cc1 (stereo unspecified)	none
CN(Cc1ccccc1)C(=O)c1cccc(NC(=O)Cc2ccc(NC(=O)C3CCCN(C(=O)CCc4ccccc4)C3)cc2)c1 (stereo unspecified)	CRFR2-BP antag 57
CCOc1ccc(NC(=O)CSc2ccc(-c3ccccn3)nn2)cc1	none (no result: TAG inh)
Cc1ccc(C)c(-c2cc(C(=O)N/N=C/c3cccnc3)c3ccccc3n2)c1	Cardio protect 56
CC(=O)Nc1sc(/C(C#N)=C/c2ccc(Cl)c(Cl)c2)nc1-c1ccc(C)cc1	CRFBP-R2 agonist 281
O=C(Nc1nc(-c2ccc(Cl)s2)cs1)c1ccco1	SKN-1 inh 85
O=C(O)c1ccc(CNC(=S)Nc2ccccc2)cc1	none
Cc1nc2c(C)cccc2cc1C(=O)N/N=C/c1ccc(O)cc1	CRFR2-BP antag 71
CC[n+]1c(/C=C/Nc2ccccc2)sc2ccccc21	SKN-1 inh 39
COc1ccccc1N(CC(=O)N1CCCCC1C)S(=O)(=O)c1ccc(Cl)cc1 (stereo unspecified)	CRFBP-R2 agonist 55
CC1(C(=O)NCc2ccccc2)CN(S(C)(=O)=O)CC(=O)N1CCc1c[nH]c2ccccc12 (stereo unspecified)	none (no result: TAG inh, CRFBP-R2 agonist, Cardio protect, CRFR2-BP antag, iPSC survival up)
CCCNC(=O)Cn1c(=O)/c(=C/c2ccc(-c3ccc([N+](=O)[O-])cc3)o2)s/c1=C\C(=O)C(C)(C)C	CRFBP-R2 agonist 165
COc1ccc(NS(=O)(=O)c2ccc3ccccc3c2)c2ncccc12	Cardio protect 59.2 (no result: TAG inh)
CCCCc1cc(=O)oc2cc(OCC(=O)N3CCOCC3)ccc12	none (no result: TAG inh)
Cc1ccc(-c2c[n+](CC(=O)Nc3nc(-c4ccc(F)cc4)cs3)c3n2CCC3)cc1	CRFR2-BP antag 63 (no result: TAG inh)
C(=C1c2ccccc2-c2ccccc21)c1ccccn1	SKN-1 inh 52
Cc1nn(-c2ccccc2)c(N)c1Sc1cccc([N+](=O)[O-])c1	none (no result: TAG inh)
COc1ccc(CN(C)CCCn2cnc3c(OC)ncnc32)cc1OC	iPSC survival up 25
CCCC(=O)Nc1nc(-c2ccc(Cl)s2)cs1	none
Cc1cccc(Nc2nc(-c3cccs3)cs2)n1	SKN-1 inh 36 (no result: TAG inh)
CC1CCN(S(=O)(=O)c2cc(F)ccc2CN2C(=O)c3cccnc3C2=O)CC1	none (no result: TAG inh)
Cc1nn(-c2ccccc2)c(C)c1/C=N/NC(=O)c1cc(C(C)(C)C)[nH]n1	Cardio protect 54.2
CCCn1c(CCNC(=O)c2cccs2)nc2ccccc21	none
Cc1cc(C(=O)N/N=C/c2c(C)[nH]n(-c3ccccc3)c2=O)n[nH]1	none (no result: TAG inh)
O=C(O)C1C2C=CC(O2)C1C(=O)Nc1ccc(S(=O)(=O)Nc2ccccc2)cc1 (stereo unspecified)	CRFR2-BP antag 53.9 (no result: TAG inh)
CC(=O)Nc1cccc(-c2ccnc3c2CC(C)(C(=O)Nc2cccc(OC(F)(F)F)c2)O3)c1 (stereo unspecified)	none (no result: CRFBP-R2 agonist, CRFR2-BP antag)
O=C(CC(c1ccccc1)c1ccccc1O)NCc1ccccc1Cl (stereo unspecified)	CRFR2-BP antag 67.3 (no result: TAG inh)
CCCn1c(SCc2ccccc2)nc2c1c(=O)[nH]c(=O)n2C	iPSC survival up 32.2
CCCNC(=O)C1CC(=O)N(c2ccc(OCC)cc2)C1 (stereo unspecified)	CRFR2-BP antag 56
CCOC(=O)c1c(CSC(=N)N)n(-c2ccc(C)cc2)c2cc(Br)c(OC(C)=O)cc12	TAG inh 74.4
COc1cccc(/C=N/NC(=O)C(=O)N/N=C/c2cccc(OC)c2O)c1O	Cardio protect 66 (no result: TAG inh)
CC(C)(C)OC(=O)NCc1ccc(NC(=O)c2nc[nH]c2C(=O)NCCCNC(=O)c2[nH]cnc2C(=O)Nc2ccc(CNC(=O)OC(C)(C)C)cc2)cc1	Cardio protect 52
CCNC(=O)C1(C)CCCN(Cc2cccc3ccccc23)C1 (stereo unspecified)	none (no result: CRFBP-R2 agonist, CRFR2-BP antag)
COc1ccc(C(C(=O)NCc2ccccc2)N(Cc2ccco2)C(=O)c2snc(C(N)=O)c2N)cc1 (stereo unspecified)	Cardio protect 79.8 (no result: TAG inh)
COc1ccc(C)cc1S(=O)(=O)Nc1ccc(-n2c(C)nc3ccccc3c2=O)cc1	none

Screening results as filed in PubChem BioAssay.
